# Data taken from PMC7862700, “An all-to-all approach to the identification of sequence-specific readers for epigenetic DNA modifications on cytosine”.
# Assays:
# Experiment in all cases: DAPPL (digital affinity profiling via proximity ligation, sequencing); 10 mM Tris-HCl pH 7.5, 50 mM NaCl, 1 mM DTT, 4% glycerol, room temperature, 30 min; GST-TFs on glutathione beads, 16-mer random dsDNA library, 0.1% formaldehyde crosslink after washing; high values mean tight binding
# FLI1 = target: T1, FLI1 (Homo sapiens, UniProt Q01543 1-452); conditions: protein: recombinant; tags: N-terminal GST; dsDNA, one strand shown
# T1 sequence: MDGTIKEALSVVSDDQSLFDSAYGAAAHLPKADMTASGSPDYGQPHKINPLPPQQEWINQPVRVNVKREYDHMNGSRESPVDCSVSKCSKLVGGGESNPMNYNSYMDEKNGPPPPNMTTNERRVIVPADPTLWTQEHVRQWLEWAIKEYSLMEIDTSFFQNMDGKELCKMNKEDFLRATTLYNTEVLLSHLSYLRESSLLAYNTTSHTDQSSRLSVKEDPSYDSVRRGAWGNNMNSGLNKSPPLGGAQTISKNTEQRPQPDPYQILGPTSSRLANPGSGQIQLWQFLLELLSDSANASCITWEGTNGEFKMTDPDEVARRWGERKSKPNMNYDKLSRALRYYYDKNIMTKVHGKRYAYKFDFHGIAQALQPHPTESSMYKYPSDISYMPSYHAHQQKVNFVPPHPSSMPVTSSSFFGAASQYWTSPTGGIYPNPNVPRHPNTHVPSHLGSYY
# Summary of the method: (§1)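 After expression in yeast as GST fusions, human transcription factors were bound to glutathione beads, DNA-barcoded and mixed with a tag-only sample. The pools were incubated with 200 nmole of a 16-mer random double-stranded DNA library in Tris/NaCl/DTT/glycerol buffer (30 min, room temperature), washed and crosslinked with 0.1% formaldehyde. Proximity ligation with BsaI/T4 ligase ran for 1 h at 37 °C, before PCR amplification and sequencing on an Illumina NextSeq500. Binding signal is a hexamer's read frequency for a factor divided by its frequency for the tag-only sample.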
# ELK1 = target: T2, ELK1 (Homo sapiens, UniProt P19419 1-428); conditions: protein: recombinant; tags: N-terminal GST; dsDNA, one strand shown
# T2 sequence: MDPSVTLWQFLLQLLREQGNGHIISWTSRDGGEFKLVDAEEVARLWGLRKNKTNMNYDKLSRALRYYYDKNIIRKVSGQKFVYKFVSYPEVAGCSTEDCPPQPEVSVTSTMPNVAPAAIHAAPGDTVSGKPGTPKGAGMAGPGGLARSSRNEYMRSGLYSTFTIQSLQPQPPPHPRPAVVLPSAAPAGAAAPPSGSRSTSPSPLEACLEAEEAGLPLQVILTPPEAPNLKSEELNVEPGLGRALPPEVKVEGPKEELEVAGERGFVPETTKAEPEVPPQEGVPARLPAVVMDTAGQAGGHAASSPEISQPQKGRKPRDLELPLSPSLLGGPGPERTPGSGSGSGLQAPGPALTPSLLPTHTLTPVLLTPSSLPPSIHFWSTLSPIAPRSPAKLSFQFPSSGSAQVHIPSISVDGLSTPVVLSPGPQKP
# Summary of the method: as §1
# GABPA = target: T3, GABPA (Homo sapiens, UniProt Q06546 1-454); conditions: protein: recombinant; tags: N-terminal GST; dsDNA, one strand shown
# T3 sequence: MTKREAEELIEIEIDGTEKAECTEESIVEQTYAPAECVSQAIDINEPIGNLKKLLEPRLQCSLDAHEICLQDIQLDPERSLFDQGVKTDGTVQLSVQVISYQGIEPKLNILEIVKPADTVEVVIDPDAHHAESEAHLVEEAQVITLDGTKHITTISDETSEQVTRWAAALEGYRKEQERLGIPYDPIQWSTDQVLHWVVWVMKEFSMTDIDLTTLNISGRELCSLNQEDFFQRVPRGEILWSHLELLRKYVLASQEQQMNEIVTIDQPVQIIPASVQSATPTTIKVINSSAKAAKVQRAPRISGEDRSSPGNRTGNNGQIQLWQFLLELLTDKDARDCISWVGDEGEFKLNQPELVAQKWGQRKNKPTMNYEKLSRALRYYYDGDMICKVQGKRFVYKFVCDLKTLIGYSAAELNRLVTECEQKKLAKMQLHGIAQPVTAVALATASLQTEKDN
# Summary of the method: as §1
# ERG = target: T4, ERG (Homo sapiens, UniProt P11308 1-479); conditions: protein: recombinant; tags: N-terminal GST; dsDNA, one strand shown
# T4 sequence: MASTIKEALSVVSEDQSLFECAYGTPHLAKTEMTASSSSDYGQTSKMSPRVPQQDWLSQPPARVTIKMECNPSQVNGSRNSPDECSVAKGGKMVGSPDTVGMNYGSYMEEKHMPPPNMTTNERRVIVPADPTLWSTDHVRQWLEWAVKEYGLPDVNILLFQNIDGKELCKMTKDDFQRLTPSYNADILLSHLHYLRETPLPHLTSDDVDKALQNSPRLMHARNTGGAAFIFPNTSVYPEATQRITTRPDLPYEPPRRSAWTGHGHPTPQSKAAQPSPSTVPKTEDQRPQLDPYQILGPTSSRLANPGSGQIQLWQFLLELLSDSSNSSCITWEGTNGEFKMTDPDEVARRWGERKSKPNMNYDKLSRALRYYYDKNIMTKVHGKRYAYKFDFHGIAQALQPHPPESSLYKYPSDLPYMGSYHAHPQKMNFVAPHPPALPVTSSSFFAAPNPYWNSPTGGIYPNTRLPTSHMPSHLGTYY
# Summary of the method: as §1
# ELF1 = ELF1 (Homo sapiens, UniProt P32519 1-619); conditions: protein: recombinant; tags: N-terminal GST; dsDNA, one strand shown
# Summary of the method: as §1
# EHF = target: T5, EHF (Homo sapiens, UniProt Q9NZC4 1-300); conditions: protein: recombinant; tags: N-terminal GST; dsDNA, one strand shown
# T5 sequence: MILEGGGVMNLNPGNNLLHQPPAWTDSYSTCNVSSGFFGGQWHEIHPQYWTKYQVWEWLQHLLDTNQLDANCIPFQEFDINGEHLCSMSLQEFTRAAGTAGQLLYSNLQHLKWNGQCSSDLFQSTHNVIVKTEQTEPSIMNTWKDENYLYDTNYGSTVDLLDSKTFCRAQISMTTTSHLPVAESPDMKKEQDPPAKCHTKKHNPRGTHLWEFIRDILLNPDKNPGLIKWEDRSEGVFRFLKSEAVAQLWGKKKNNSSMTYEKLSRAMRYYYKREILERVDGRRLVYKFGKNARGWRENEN
# Summary of the method: as §1
# SPI1 = SPI1 (Homo sapiens, UniProt P17947 1-270); conditions: protein: recombinant; tags: N-terminal GST; dsDNA, one strand shown
# Summary of the method: as §1
# SPIB = SPIB (Homo sapiens, UniProt Q01892 1-262); conditions: protein: recombinant; tags: N-terminal GST; dsDNA, one strand shown
# Summary of the method: as §1
# ELK3 = target: T6, ELK3 (Homo sapiens, UniProt P41970 1-407); conditions: protein: recombinant; tags: N-terminal GST; dsDNA, one strand shown
# T6 sequence: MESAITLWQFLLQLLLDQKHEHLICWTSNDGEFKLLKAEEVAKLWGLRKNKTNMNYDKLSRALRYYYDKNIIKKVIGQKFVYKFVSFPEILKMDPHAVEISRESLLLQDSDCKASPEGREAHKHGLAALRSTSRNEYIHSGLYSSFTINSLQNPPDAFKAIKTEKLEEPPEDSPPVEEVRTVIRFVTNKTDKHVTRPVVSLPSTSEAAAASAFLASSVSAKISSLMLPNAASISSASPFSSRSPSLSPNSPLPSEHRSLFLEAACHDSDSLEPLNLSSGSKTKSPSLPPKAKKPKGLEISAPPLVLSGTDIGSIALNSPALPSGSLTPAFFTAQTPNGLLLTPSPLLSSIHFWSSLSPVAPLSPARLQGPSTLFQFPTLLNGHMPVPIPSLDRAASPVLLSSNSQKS
# Summary of the method: as §1
# FEV = target: T7, FEV (Homo sapiens, UniProt Q99581 1-238); conditions: protein: recombinant; tags: N-terminal GST; dsDNA, one strand shown
# T7 sequence: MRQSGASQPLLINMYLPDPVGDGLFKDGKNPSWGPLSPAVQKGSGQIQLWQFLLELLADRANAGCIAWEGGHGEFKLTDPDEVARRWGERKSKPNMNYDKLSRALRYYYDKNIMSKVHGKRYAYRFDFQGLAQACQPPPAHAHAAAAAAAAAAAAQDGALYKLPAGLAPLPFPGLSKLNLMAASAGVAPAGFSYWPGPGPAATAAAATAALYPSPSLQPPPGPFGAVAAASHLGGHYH
# Summary of the method: as §1
# ETV5 = ETV5 (Homo sapiens, UniProt P41161 1-510); conditions: protein: recombinant; tags: N-terminal GST; dsDNA, one strand shown
# Summary of the method: as §1
# HSF1 = HSF1 (Homo sapiens, UniProt Q00613 1-529); conditions: protein: recombinant; tags: N-terminal GST; chain copies: 3; dsDNA, one strand shown
# Summary of the method: as §1
# SPIC = target: T8, SPIC (Homo sapiens, UniProt Q8N5J4 1-248); conditions: protein: recombinant; tags: N-terminal GST; dsDNA, one strand shown
# T8 sequence: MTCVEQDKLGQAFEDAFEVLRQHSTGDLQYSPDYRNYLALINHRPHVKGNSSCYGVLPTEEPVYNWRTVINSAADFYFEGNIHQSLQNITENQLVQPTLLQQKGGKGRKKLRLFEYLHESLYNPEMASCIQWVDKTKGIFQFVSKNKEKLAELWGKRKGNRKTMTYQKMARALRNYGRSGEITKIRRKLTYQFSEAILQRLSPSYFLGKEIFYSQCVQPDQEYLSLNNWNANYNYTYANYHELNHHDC
# Summary of the method: as §1
# ELF4 = ELF4 (Homo sapiens, UniProt Q99607 1-663); conditions: protein: recombinant; tags: N-terminal GST; dsDNA, one strand shown
# Summary of the method: as §1
# ELK4 = target: T9, ELK4 (Homo sapiens, UniProt P28324-2 1-405); conditions: protein: recombinant; tags: N-terminal GST; dsDNA, one strand shown
# T9 sequence: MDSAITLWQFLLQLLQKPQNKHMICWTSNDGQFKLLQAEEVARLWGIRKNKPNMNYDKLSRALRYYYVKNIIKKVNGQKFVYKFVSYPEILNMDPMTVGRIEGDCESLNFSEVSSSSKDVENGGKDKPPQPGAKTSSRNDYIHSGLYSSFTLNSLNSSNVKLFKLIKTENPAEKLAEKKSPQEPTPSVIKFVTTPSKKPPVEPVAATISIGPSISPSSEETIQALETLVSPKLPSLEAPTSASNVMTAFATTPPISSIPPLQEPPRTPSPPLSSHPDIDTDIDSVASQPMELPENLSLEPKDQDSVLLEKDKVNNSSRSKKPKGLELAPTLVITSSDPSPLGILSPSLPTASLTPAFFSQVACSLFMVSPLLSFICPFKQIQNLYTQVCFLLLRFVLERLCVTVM
# Summary of the method: as §1
# ETV2 = target: T10, ETV2 (Homo sapiens, UniProt O00321 1-342); conditions: protein: recombinant; tags: N-terminal GST; dsDNA, one strand shown
# T10 sequence: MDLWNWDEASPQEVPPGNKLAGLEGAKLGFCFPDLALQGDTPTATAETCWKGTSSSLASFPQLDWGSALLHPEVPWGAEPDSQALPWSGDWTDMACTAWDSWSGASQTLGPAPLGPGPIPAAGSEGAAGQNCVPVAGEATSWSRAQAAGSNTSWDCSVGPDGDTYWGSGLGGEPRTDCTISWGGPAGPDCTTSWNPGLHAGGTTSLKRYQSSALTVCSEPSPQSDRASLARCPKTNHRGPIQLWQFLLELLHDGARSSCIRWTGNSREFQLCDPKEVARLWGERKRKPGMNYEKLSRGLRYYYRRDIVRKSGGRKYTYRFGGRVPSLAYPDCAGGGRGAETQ
# Summary of the method: as §1
# ELF3 = target: T11, ELF3 (Homo sapiens, UniProt P78545 1-371); conditions: protein: recombinant; tags: N-terminal GST; dsDNA, one strand shown
# T11 sequence: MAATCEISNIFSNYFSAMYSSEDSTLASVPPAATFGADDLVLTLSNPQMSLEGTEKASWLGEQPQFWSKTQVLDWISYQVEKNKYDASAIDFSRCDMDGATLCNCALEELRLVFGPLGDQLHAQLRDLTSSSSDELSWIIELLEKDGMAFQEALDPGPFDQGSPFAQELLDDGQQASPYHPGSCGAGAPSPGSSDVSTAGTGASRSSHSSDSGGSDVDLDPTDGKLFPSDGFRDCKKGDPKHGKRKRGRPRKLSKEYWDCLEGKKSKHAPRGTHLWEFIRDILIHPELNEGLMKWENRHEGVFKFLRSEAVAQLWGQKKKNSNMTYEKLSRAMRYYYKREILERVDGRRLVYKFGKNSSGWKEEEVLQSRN
# Summary of the method: as §1
# CRX = CRX (Homo sapiens, UniProt O43186 1-299); conditions: protein: recombinant; tags: N-terminal GST; dsDNA, one strand shown
# Summary of the method: as §1
# ETV1 = ETV1 (Homo sapiens, UniProt P50549 1-477); conditions: protein: recombinant; tags: N-terminal GST; dsDNA, one strand shown
# Summary of the method: as §1
# Sequence of ELF1 (P32519 whole entry): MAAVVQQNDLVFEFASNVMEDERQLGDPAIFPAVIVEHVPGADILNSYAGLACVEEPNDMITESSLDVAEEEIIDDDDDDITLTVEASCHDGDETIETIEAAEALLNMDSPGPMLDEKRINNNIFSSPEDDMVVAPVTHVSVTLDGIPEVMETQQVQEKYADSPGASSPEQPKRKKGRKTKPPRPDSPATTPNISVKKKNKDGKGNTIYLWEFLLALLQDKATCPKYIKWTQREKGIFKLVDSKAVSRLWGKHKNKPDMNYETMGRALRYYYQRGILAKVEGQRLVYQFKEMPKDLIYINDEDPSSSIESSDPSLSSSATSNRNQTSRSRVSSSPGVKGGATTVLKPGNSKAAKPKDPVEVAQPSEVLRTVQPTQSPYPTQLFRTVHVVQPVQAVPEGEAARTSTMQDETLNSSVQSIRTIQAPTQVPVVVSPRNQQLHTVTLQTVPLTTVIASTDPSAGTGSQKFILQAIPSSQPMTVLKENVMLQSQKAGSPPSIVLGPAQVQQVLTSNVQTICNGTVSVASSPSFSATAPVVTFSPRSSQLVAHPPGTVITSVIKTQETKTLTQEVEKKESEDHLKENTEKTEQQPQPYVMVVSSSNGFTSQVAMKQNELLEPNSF
# Sequence of ELF4 (Q99607 whole entry): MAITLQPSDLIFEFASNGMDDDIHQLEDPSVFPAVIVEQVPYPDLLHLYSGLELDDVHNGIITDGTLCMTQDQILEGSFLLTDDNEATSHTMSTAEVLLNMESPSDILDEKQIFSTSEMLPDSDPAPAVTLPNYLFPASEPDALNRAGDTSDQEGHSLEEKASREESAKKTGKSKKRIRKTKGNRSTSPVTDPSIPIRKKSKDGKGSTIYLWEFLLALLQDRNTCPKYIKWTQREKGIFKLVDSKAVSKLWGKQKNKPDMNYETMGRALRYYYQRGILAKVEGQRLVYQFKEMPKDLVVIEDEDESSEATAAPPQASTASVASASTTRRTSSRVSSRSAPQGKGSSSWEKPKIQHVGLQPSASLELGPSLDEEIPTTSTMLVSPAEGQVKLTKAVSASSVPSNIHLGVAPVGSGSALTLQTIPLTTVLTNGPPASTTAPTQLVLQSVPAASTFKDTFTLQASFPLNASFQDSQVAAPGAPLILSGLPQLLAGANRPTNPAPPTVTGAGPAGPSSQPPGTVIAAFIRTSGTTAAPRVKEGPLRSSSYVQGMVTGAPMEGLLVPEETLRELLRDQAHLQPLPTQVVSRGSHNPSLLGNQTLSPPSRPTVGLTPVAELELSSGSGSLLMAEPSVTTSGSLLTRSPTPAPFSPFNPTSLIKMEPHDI
# Sequence of HSF1 (Q00613 whole entry): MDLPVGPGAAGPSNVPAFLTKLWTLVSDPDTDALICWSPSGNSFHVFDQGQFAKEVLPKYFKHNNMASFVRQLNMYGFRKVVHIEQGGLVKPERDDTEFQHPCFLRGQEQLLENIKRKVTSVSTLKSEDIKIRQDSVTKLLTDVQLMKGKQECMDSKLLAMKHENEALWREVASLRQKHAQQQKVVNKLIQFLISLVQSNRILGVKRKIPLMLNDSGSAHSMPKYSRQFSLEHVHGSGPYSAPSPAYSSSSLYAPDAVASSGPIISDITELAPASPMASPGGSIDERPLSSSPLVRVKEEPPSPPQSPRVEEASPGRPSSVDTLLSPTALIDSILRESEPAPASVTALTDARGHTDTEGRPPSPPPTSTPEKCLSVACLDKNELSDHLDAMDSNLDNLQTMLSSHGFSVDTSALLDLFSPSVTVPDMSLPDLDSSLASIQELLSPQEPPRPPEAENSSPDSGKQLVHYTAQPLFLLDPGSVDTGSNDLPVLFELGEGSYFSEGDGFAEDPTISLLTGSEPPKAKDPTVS
# Sequence of CRX (O43186 whole entry): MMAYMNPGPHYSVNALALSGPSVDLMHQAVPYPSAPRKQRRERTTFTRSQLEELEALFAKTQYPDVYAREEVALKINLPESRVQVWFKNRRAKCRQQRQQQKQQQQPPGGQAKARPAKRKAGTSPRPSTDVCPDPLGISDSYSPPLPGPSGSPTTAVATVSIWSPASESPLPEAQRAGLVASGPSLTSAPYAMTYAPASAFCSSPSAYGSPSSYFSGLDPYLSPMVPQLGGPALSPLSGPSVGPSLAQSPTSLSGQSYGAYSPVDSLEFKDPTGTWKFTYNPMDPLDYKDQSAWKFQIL
# Sequence of ETV5 (P41161 whole entry): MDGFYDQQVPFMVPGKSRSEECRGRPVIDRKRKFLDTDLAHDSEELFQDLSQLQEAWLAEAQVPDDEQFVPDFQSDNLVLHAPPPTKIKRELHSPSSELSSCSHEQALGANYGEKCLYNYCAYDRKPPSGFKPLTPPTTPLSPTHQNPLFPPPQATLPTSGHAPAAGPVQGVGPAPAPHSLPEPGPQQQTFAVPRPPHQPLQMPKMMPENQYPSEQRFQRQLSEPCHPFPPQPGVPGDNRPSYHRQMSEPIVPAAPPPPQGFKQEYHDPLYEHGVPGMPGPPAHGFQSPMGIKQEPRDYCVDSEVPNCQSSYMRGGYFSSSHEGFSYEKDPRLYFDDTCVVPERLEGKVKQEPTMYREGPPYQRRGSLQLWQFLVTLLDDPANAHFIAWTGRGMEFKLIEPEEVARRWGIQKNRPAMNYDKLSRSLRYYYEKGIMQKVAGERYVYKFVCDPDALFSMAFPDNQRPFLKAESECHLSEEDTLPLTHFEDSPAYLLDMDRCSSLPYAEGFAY
# Sequence of ETV1 (P50549 whole entry): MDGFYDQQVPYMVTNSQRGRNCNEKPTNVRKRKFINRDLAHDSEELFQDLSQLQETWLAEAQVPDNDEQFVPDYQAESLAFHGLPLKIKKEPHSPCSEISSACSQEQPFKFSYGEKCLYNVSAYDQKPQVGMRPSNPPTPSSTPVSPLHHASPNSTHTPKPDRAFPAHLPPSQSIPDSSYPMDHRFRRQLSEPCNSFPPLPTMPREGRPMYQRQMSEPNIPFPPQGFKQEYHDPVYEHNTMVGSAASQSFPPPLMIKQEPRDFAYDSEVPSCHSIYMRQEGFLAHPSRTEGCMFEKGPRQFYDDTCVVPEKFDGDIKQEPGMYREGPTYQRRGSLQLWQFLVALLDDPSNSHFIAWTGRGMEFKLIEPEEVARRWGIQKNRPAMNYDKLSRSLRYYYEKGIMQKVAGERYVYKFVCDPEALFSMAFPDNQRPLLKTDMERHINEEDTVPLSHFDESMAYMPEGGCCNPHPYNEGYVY
# Sequence of SPIB (Q01892 whole entry): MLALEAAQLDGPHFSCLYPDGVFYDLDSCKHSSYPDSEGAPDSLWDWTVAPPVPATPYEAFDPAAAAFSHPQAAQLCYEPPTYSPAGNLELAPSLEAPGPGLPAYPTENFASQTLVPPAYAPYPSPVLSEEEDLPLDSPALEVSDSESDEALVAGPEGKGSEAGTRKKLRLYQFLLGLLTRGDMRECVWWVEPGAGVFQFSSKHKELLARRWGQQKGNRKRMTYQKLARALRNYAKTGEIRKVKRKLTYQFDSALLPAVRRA
sequence,measurement,setting,value
TAGGCT,binding signal,FLI1,"1.22 fold enrichment (6-mer frequency, TF over GST control)"
same,binding signal,ELK1,"1.18 fold enrichment (6-mer frequency, TF over GST control)"
same,binding signal,GABPA,"1.3 fold enrichment (6-mer frequency, TF over GST control)"
same,binding signal,ERG,"1.23 fold enrichment (6-mer frequency, TF over GST control)"
same,binding signal,ELF1,"1.21 fold enrichment (6-mer frequency, TF over GST control)"
same,binding signal,EHF,"1.2 fold enrichment (6-mer frequency, TF over GST control)"
same,binding signal,SPI1,"1.19 fold enrichment (6-mer frequency, TF over GST control)"
same,binding signal,SPIB,"1.1 fold enrichment (6-mer frequency, TF over GST control)"
same,binding signal,ELK3,"1.26 fold enrichment (6-mer frequency, TF over GST control)"
same,binding signal,FEV,"1.25 fold enrichment (6-mer frequency, TF over GST control)"
same,binding signal,ETV5,"1.19 fold enrichment (6-mer frequency, TF over GST control)"
same,binding signal,HSF1,"1.45 fold enrichment (6-mer frequency, TF over GST control)"
same,binding signal,SPIC,"1.29 fold enrichment (6-mer frequency, TF over GST control)"
same,binding signal,ELF4,"1.2 fold enrichment (6-mer frequency, TF over GST control)"
same,binding signal,ELK4,"1.13 fold enrichment (6-mer frequency, TF over GST control)"
same,binding signal,ETV2,"1.09 fold enrichment (6-mer frequency, TF over GST control)"
same,binding signal,ELF3,"1.1 fold enrichment (6-mer frequency, TF over GST control)"
same,binding signal,CRX,"1.99 fold enrichment (6-mer frequency, TF over GST control)"
same,binding signal,ETV1,"1.08 fold enrichment (6-mer frequency, TF over GST control)"
